Screening data as filed in PubChem BioAssay.
A selection: hits, their analogues and other compounds. The true share with any hit is near 27%.
CYP2C19 act – increases human CYP2C19 enzyme activity. recombinant CYP2C19, luciferin-H EGE luminescence; hits give high values; 0 = fully inhibited enzyme, 1 = untreated enzyme. AID 1025. P33261. 96,000 tested, under 10 active. activation factor at 5 µM;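 active = activation factor of at least 2 at 5 µM in the primary screen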;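 also: 0 = wells with 2.5 mM tranylcypromine and 1 = vehicle-only wells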
CYP2C19 inhib – human CYP2C19 inhibition; CYP2C19 Supersomes, luciferin-H EGE luminescence, 30 min; hit rate 21% among 96,000; inhibition, % at 5 µM;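 active = CYP2C19 inhibition above a set limit at 5 µM in the primary screen, cut at about 50% in these data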;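 also: plate controls were negative control wells for no effect and 2.5 mM tranylcypromine positive control for full effect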
Cav32 inh – inhibitors of human Cav3.2 T-type calcium channel | O95180 | Cav3.2-expressing cells, Fluo-4 calcium fluorescence FDSS; hits give low values | B-score at 10 µM | hit rate 4% among 100,000 | AID 449739;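 active = single-dose well whose peak fluorescence ratio is a statistical outlier from its plate by either plate-standardised score or position-corrected B-score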
Pyk2 oligo antag – antagonists of human Pyk2 oligomerization; AID 1347419; z-score (the deposit names both 25 µM and 10 µM); Q293 cells, Pyk2 FERM NanoBiT luminescence; hits give low values; hit rate 0.83% among 99,000; Q14289;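 active = Z-score of -3 or lower, scaled per plate to the spread of control and sample wells; inactive = z-score above -3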;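 also: negative z-score means lost luminescence so less FERM oligomerization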
CYP2C9 activ – increases human cytochrome P450 2C9 activity; activation factor at 5 µM; P11712; recombinant CYP2C9, luciferin-H conversion, luminescence; hits give high values; factor 1 = untreated enzyme, 0 = blocked; AID 1024; hit rate 1.4% among 96,000;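 active = activation factor of 2 or more for CYP2C9 at a 5 µM dose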;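 also: 0 = sulfaphenazole-blocked wells and 1 = vehicle-only wells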
CYP2C9 inh – inhibitors of human CYP2C9 | CYP2C9 Supersomes, luciferin-H conversion, luminescence | AID 777 | inhibition, % at 5 µM | hit rate 20% among 96,000;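 active = blocking of liver enzyme CYP2C9 beyond about 50% at 5 µM, limit read from the data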
* marks the source's active call; other numbers are inactive results.

Results for COc1ccc(OC)c(C(=O)COC(=O)c2ccccc2O)c1 ?
CYP2C19 act: 0.8; CYP2C19 inhib: 20; Cav32 inh: -1.3; Pyk2 oligo antag: 0.88; CYP2C9 activ: 0.9; CYP2C9 inh: 12

How did COc1ncnc2c1N[C@@](C)(O)c1c(F)c(F)c(F)c(F)c1S2 do in these assays?
CYP2C19 act: 0.1; CYP2C19 inhib: 86*; Cav32 inh: 0.24; Pyk2 oligo antag: 0.84; CYP2C9 activ: 0.7; CYP2C9 inh: 29

Results for Cc1nnc(SC(C)C(=O)Nc2ccc(Cl)cn2)n1Cc1ccccc1 (stereo not drawn) ?
CYP2C19 act: 0.5; CYP2C19 inhib: 48; Cav32 inh: -1.6; Pyk2 oligo antag: -0.23; CYP2C9 activ: 0.9; CYP2C9 inh: 9

What do the screens show for `CCN(CC)c1nc2c3c(nc4c(c3c1C#N)CC(=O)N4c1ccc(Cl)cc1)NC(C)=N2`?
Pyk2 oligo antag: -2.2

How did Cc1cc(C)n(S(=O)(=O)c2cc(C(=O)O)c(Cl)cc2Cl)n1 do in these assays?
CYP2C19 act: 0.9; CYP2C19 inhib: 11; Cav32 inh: -0.0027; Pyk2 oligo antag: 2.5; CYP2C9 activ: 0.8; CYP2C9 inh: 22

How did Nc1c(C(=O)NCc2ccco2)nnn1CC(=O)Nc1ccccc1 do in these assays?
CYP2C19 act: 1; CYP2C19 inhib: 3; Cav32 inh: -0.11; Pyk2 oligo antag: -0.2; CYP2C9 activ: 0.8; CYP2C9 inh: 18

How did O=C(CCl)NCc1c(Cl)cccc1-n1cccc1 do in these assays?
CYP2C19 act: 0.8; CYP2C19 inhib: 16; Cav32 inh: -0.0099; Pyk2 oligo antag: 0.6; CYP2C9 activ: 1; CYP2C9 inh: -1

Results for CCNC(=O)CN(CCc1ccccc1)S(=O)(=O)c1ccc(OC)cc1 ?
CYP2C19 act: 0; CYP2C19 inhib: 96*; Cav32 inh: 1.4; Pyk2 oligo antag: -0.7; CYP2C9 activ: 0.1; CYP2C9 inh: 88*

Results for COc1ccc(CNCc2ccco2)cc1OCc1ccccc1 ?
CYP2C19 act: 0.4; CYP2C19 inhib: 65*; Cav32 inh: -0.33; Pyk2 oligo antag: 0.07; CYP2C9 activ: 1.1; CYP2C9 inh: -5

What do the screens show for `CCC1(CC)C(=O)C2=C3C1[C@H](C(=O)OC)C=C(C(=O)OC)C[C@H]3n1c(=O)n(-c3ccccc3)c(=O)n1[C@H]2C` (stereo partly drawn)?
Cav32 inh: -0.012

Results for CCCCn1c(N)c(-c2nc3ccccc3s2)c2c([N+](=O)[O-])nn(CC)c(=O)c21 ?
CYP2C19 act: 1.1; CYP2C19 inhib: -15; Cav32 inh: -0.28; Pyk2 oligo antag: -1.2; CYP2C9 activ: 0.3; CYP2C9 inh: 68*

What do the screens show for `Clc1ccc(OCc2cc(-c3ccccc3)no2)cc1Cl`?
CYP2C19 act: 1; CYP2C19 inhib: 1; Cav32 inh: -3.2; Pyk2 oligo antag: 0.15; CYP2C9 activ: 0.3; CYP2C9 inh: 69*

Results for CCc1nc2sc3c(c2c(=O)n1N)CCC3 ?
CYP2C19 act: 0.8; CYP2C19 inhib: 22; Cav32 inh: 0.1; Pyk2 oligo antag: -0.55; CYP2C9 activ: 1; CYP2C9 inh: 4

What do the screens show for `NC(=O)CCn1nc(-c2ccccc2)c2ccccc2c1=O`?
CYP2C19 act: 0.8; CYP2C19 inhib: 16; Cav32 inh: -0.036; Pyk2 oligo antag: -0.2; CYP2C9 activ: 1.1; CYP2C9 inh: -10

What do the screens show for `COC(=O)CS(=O)(=O)c1ccc2c(c1)CC(=O)N2`?
CYP2C19 act: 1; CYP2C19 inhib: 0; Cav32 inh: -0.0044; Pyk2 oligo antag: 0.61; CYP2C9 activ: 1; CYP2C9 inh: 3

What do the screens show for `CCOC(=O)n1c(=O)n(Cc2ccccc2)c2ccccc21`?
CYP2C19 act: 0.3; CYP2C19 inhib: 70*; Cav32 inh: -1.6; Pyk2 oligo antag: 0.53; CYP2C9 activ: 0.8; CYP2C9 inh: 18

Results for c1csc(CN2CCOCC2)c1 ?
CYP2C19 act: 0.1; CYP2C19 inhib: 94*; Cav32 inh: 0.6; Pyk2 oligo antag: 0.77; CYP2C9 activ: 0; CYP2C9 inh: 100*

What do the screens show for `O=C(Cn1cc2c(n1)CCCCC2)NCc1ccccc1`?
CYP2C19 act: 0.2; CYP2C19 inhib: 84*; Cav32 inh: 1.5; CYP2C9 activ: 2.5*; CYP2C9 inh: -154

Results for COc1ccc2[nH]cc(CCN=C3SCC(=O)N3C)c2c1 ?
CYP2C19 act: 0.2; CYP2C19 inhib: 79*; Cav32 inh: 0.42; Pyk2 oligo antag: -0.26; CYP2C9 activ: 0.6; CYP2C9 inh: 40

What do the screens show for `Cn1nc(C(F)(F)F)c(C(=O)Nc2ccc(F)cc2F)c1Sc1cccc(Cl)c1`?
CYP2C19 act: 0.5; CYP2C19 inhib: 54*; Cav32 inh: -1.8; Pyk2 oligo antag: -1.5; CYP2C9 activ: 0.6; CYP2C9 inh: 36

Results for COc1cc(CC(=O)NCCc2ccc(S(N)(=O)=O)cc2)cc(OC)c1OC ?
CYP2C19 act: 1.2; CYP2C19 inhib: -15; Cav32 inh: -0.7; Pyk2 oligo antag: 0.56; CYP2C9 activ: 0.8; CYP2C9 inh: 18

How did COc1ccc(C(=O)NCCc2nnc(SCc3nc4ccccc4c(=O)[nH]3)n2C)cc1 do in these assays?
CYP2C19 act: 1.1; CYP2C19 inhib: -6; Cav32 inh: 0.33; Pyk2 oligo antag: 0.74; CYP2C9 activ: 0.2; CYP2C9 inh: 84*

Results for COc1ccc(S(=O)(=O)Nc2ccccc2)cc1OC ?
CYP2C19 act: 0.1; CYP2C19 inhib: 90*; Cav32 inh: 1.1; Pyk2 oligo antag: -0.08; CYP2C9 activ: 1.1; CYP2C9 inh: -7

Results for Cc1c(Br)c([N+](=O)[O-])nn1C(C)C(=O)Nc1c(C)n(C)n(-c2ccccc2)c1=O (stereo not drawn) ?
CYP2C19 act: 0.9; CYP2C19 inhib: 11; Cav32 inh: -0.27; Pyk2 oligo antag: -0.18; CYP2C9 activ: 0.8; CYP2C9 inh: 16

How did COc1cccc(/C(O)=C2/C(=O)C(=O)N(CCN3CCOCC3)C2c2cccs2)c1 (stereo not drawn) do in these assays?
CYP2C19 act: 0.8; CYP2C19 inhib: 18; Pyk2 oligo antag: -0.49; CYP2C9 activ: 0.9; CYP2C9 inh: 10

Results for COC(=O)N/N=C(\C)c1ccccc1Br ?
CYP2C19 act: 0.7; CYP2C19 inhib: 29; Cav32 inh: 0.23; Pyk2 oligo antag: -0.01; CYP2C9 activ: 1.1; CYP2C9 inh: -5

Results for Nc1ccc(CCc2nc3ccccc3o2)cc1 ?
CYP2C19 act: 0; CYP2C19 inhib: 96*; Cav32 inh: -0.033; Pyk2 oligo antag: -0.25; CYP2C9 activ: 0.2; CYP2C9 inh: 76*

What do the screens show for `Cc1cc(NC(=O)CCC(=O)N(c2ccc(F)cc2)C2(C(=O)NC3CCCCC3)CCCC2)no1`?
CYP2C19 act: 0.8; CYP2C19 inhib: 23; Cav32 inh: -3.7*; Pyk2 oligo antag: -1.2; CYP2C9 activ: 0.7; CYP2C9 inh: 29
